Measurements: PubChem BioAssay AID1159580 (chemical genetic matrix, 2015)
Several values for one entry are separate records, joined by “and”; a condition that tells them apart may be missing. Equal entries are not always repeated. Hit rate of the full screen: of about 5,500 compounds, about 2,000 (36%) were called active. Not shown: some 18% with an inconclusive outcome. The list shows a part of the results. Values without a mark were called inactive. Cut-off read from the data, not from the text of the source: active = normalized growth mostly below about 0.91 (no sharp cut-off); inconclusive = no clear call, values can overlap the other calls; inactive = mostly above about 0.92.

Test: chemical genetic growth profiling, strain panel (AID 1159580);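 note: tested at 20 µM; growth read once vehicle control cultures reached saturation at 30 °C; 1 = growth at the plate median or of vehicle wells; lower values mean less growth of the strain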
Conditions: S. cerevisiae deletion strains, growth OD

Question: Which results are given for O=c1c(O)c(-c2ccc(O)c(O)c2)oc2cc(O)ccc12?
Answer: normalized growth (locus YAL013W, strain DEP1, hits give low values): 0.836 (active); normalized growth (locus YAL021C, strain ccr4, hits give low values): 1; normalized growth (locus YAL026C, strain drs2, hits give low values): 0.965; normalized growth (locus YAL030W, strain snc1, hits give low values): 1; normalized growth (locus YBL061C, strain skt5, hits give low values): 0.964; normalized growth (locus YBR009C, strain hhf1, hits give low values): 1.01; normalized growth (locus YBR021W, strain FUR4, hits give low values): 0.961; normalized growth (locus YBR023C, strain chs3, hits give low values): 0.961; normalized growth (locus YBR171W, strain sec66, hits give low values): 0.977; normalized growth (locus YBR229C, strain ROT2, hits give low values): 0.993; normalized growth (locus YBR231C, strain swc5, hits give low values): 0.921; normalized growth (locus YBR279W, strain paf1, hits give low values): 0.983; normalized growth (locus YCL011C, strain gbp2, hits give low values): 0.982; normalized growth (locus YCL016C, strain dcc1, hits give low values): 0.977; normalized growth (locus YCL029C, strain bik1, hits give low values): 0.988; normalized growth (locus YCL069W, strain vba3, hits give low values): 1.01; normalized growth (locus YCR088W, strain abp1, hits give low values): 1; normalized growth (locus YDL005C, strain med2, hits give low values): 0.987; normalized growth (locus YDL035C, strain GPR1, hits give low values): 0.864; normalized growth (locus YDL040C, strain nat1, hits give low values): 1; normalized growth (locus YDL074C, strain BRE1, hits give low values): 0.742 (active); normalized growth (locus YDL101C, strain DUN1, hits give low values): 0.98; normalized growth (locus YDL134C, strain PPH21, hits give low values): 0.955; normalized growth (locus YDL185W, strain tfp1, hits give low values): 0.972; normalized growth (locus YDL192W, strain arf1, hits give low values): 0.946; normalized growth (locus YDR001C, strain nth1, hits give low values): 1; normalized growth (locus YDR069C, strain doa4, hits give low values): 0.904; normalized growth (locus YDR101C, strain arx1, hits give low values): 0.957; normalized growth (locus YDR137W, strain rgp1, hits give low values): 0.978; normalized growth (locus YDR150W, strain NUM1, hits give low values): 0.946; normalized growth (locus YDR159W, strain sac3, hits give low values): 0.934; normalized growth (locus YDR162C, strain NBP2, hits give low values): 0.831 (active); normalized growth (locus YDR195W, strain ref2): 0.969; normalized growth (locus YDR297W, strain sur2, hits give low values): 0.966; normalized growth (locus YDR318W, strain mcm21, hits give low values): 0.927; normalized growth (locus YDR334W, strain swr1, hits give low values): 0.981; normalized growth (locus YDR335W, strain msn5, hits give low values): 0.995; normalized growth (locus YDR388W, hits give low values): 0.974; normalized growth (locus YDR392W, strain spt3, hits give low values): 0.845; normalized growth (locus YDR502C, strain sam2, hits give low values): 0.915 (active); normalized growth (locus YEL003W, strain gim4, hits give low values): 0.961; normalized growth (locus YEL037C, strain rad23, hits give low values): 0.988; normalized growth (locus YEL061C, strain CIN8 (second series), hits give low values): 0.996; normalized growth (locus YEL061C, strain CIN8, hits give low values): 0.95; normalized growth (locus YER015W, strain faa2, hits give low values): 0.974; normalized growth (locus YER016W, strain bim1, hits give low values): 0.989; normalized growth (locus YER110C, hits give low values): 0.982; normalized growth (locus YER111C, strain swi4, hits give low values): 0.97; normalized growth (locus YER155C, strain BEM2 (second series), hits give low values): 0.89; normalized growth (locus YER155C, strain BEM2, hits give low values): 1.02; normalized growth (locus YER167W, strain BCK2, hits give low values): 0.9 (active); normalized growth (locus YFR010W, strain ubp6, hits give low values): 0.96; normalized growth (locus YGL078C, strain dbp3, hits give low values): 0.988; normalized growth (locus YGL086W, strain mad1, hits give low values): 0.905 (active); normalized growth (locus YGL167C, strain pmr1, hits give low values): 0.972; normalized growth (locus YGL173C, strain kem1, hits give low values): 0.938; normalized growth (locus YGL227W, strain vid30, hits give low values): 0.994; normalized growth (locus YGL240W, strain doc1, hits give low values): 1.03; normalized growth (locus YGL248W, strain PDE1, hits give low values): 0.923; normalized growth (locus YGL253W, strain hxk2, hits give low values): 0.969; normalized growth (locus YGR078C, strain PAC10, hits give low values): 0.756 (active); normalized growth (locus YGR135W, strain pre9, hits give low values): 0.85 (active); normalized growth (locus YGR229C, strain SMI1, hits give low values): 0.372 (active); normalized growth (locus YGR252W, strain gcn5, hits give low values): 0.873; normalized growth (locus YHR013C, strain ard1, hits give low values): 0.94; normalized growth (locus YHR027C, strain rpn1, hits give low values): 0.988; normalized growth (locus YHR030C, strain SLT2, hits give low values): 0.899 (active) and 0.324 (active); normalized growth (locus YHR079C, strain IRE1 (second series), hits give low values): 0.978; normalized growth (locus YHR079C, strain IRE1, hits give low values): 0.381 (active); normalized growth (locus YHR094C, strain hxt1, hits give low values): 1.01; normalized growth (locus YHR129C, strain ARP1, hits give low values): 0.861 (active); normalized growth (locus YHR142W, strain chs7, hits give low values): 0.982; normalized growth (locus YHR200W, strain rpn10, hits give low values): 0.938; normalized growth (locus YIL066C, strain RNR3, hits give low values): 0.846 (active); normalized growth (locus YIL073C, strain SPO22, hits give low values): 0.851; normalized growth (locus YIL125W, strain kgd1, hits give low values): 0.967; normalized growth (locus YIR030C, strain dcg1, hits give low values): 1.01; normalized growth (locus YJL092W, strain hpr5, hits give low values): 0.995; normalized growth (locus YJL095W, strain BCK1 (second series), hits give low values): 0.981; normalized growth (locus YJL095W, strain BCK1, hits give low values): 0.743 (active) and 0.428 (active); normalized growth (locus YJL115W, strain asf1, hits give low values): 0.998; normalized growth (locus YJL129C, strain trk1, hits give low values): 0.966; normalized growth (locus YJL134W, strain LCB3, hits give low values): 1; normalized growth (locus YJL154C, strain vps35, hits give low values): 0.999; normalized growth (locus YJL164C, strain tpk1, hits give low values): 0.985; normalized growth (locus YJL166W, strain qcr8, hits give low values): 0.986; normalized growth (locus YJL168C, strain set2, hits give low values): 0.985; normalized growth (locus YJL187C, strain SWE1 (second series), hits give low values): 0.915; normalized growth (locus YJR043C, strain POL32, hits give low values): 0.778 (active); normalized growth (locus YJR066W, strain TOR1, hits give low values): 0.59 (active); normalized growth (locus YJR075W, strain HOC1, hits give low values): 0.83 (active)
